FH mod: Identification of activators of human fumarate hydratase by quantitative high-throughput screening; Fumarate hydratase, mitochondrial (Homo sapiens), P07954; FH coupled MDH/diaphorase resazurin fluorescence, 15 min; 54,000 compounds, 0.22% hits; Potency, µM (series often up to 79.9 µM), most hits filed as inhibitors; further: the screen sought activators but most active calls are inhibition curves; nearly all actives have a fitted effect of over 45% in size
NTMT1 inhibitor: Primary qHTS for Inhibitors of N-terminal methyltransferase 1 (NTMT1): MTaseGlo Assay; N-terminal Xaa-Pro-Lys N-methyltransferase 1 (Homo sapiens), Q9BV86; NTMT1 MTase-Glo SAH luminescence, purified enzyme; Potency, µM (titrated, usually from 114 µM), actives largely listed as inhibitors; 59,000 compounds, 2.5% hits; further: nearly all actives have a fitted effect of over 65% in size
Target sequence (Q9BV86 whole entry, looked up): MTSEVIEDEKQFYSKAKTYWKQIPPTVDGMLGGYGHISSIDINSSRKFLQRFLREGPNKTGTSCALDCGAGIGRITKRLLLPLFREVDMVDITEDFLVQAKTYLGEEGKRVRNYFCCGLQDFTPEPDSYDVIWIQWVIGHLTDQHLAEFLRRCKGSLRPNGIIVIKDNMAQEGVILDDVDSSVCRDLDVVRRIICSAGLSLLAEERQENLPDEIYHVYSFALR
GPR32 ag: qHTS for Agonists of Human Resolvin D1 Receptor DRV1; Probable G-protein coupled receptor 32 (Homo sapiens), O75388; CHO-K1 GPR32 beta-arrestin PathHunter luminescence, 90 min; zero percent set by DMSO-only wells; activation, % at 76.9 µM; 48,000 compounds, 2.5% hits; AID 1346428, 2018;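 active means activation of at least 60% and not above a set upper limit, about 1 call in 100 departs from these limits; inconclusive means activation of 40% to 60%, or above that upper limit; inactive means activation under 40%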
Target sequence (O75388 whole entry, looked up): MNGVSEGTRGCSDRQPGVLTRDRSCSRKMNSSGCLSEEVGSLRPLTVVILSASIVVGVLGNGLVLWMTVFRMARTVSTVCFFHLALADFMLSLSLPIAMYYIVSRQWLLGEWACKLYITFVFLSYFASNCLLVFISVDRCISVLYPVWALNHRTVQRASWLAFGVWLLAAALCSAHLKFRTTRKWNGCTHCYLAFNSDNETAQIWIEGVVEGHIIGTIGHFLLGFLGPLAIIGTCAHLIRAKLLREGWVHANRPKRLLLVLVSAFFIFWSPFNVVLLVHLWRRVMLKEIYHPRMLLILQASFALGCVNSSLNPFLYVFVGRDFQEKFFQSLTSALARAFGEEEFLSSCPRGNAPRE
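Beta-arrestin recruitment read-out: luminescence from complemented beta-Gal in CHO-K1 GPR32 PathHunter cells, measured 1 h after detection reagent at ambient temperature following 90 min compound exposure at 37 °C; DMSO served as basal (EC0) control.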
OvCa metastasis: Primary qHTS assay for Inhibitors of ovarian cancer metastasis using an organotypic tumor microenvironment (TME) model | SKOV3ip1-GFP adhesion/invasion on 3D omental model, fluorescence | Potency, µM (doses to about 45.8 µM), actives largely listed as inhibitors | 46,000 compounds, 0.1% hits | AID 1963576, 2024; further: nearly all actives have a fitted effect of over 65% in size
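Adhesion/invasion was scored as fixed GFP-labeled SKOV3ip1 cell counts (488/509 nm), normalized to DMSO and tomatine controls. Cancer cells in serum-free medium, with four compound doses (0.36-46 umol/L), sat 2 hr at RT then 16 hr at 37 C on a 48 hr fibroblast/mesothelial/ECM culture.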
A number is an active result; n = inactive; u = inconclusive; x = no result given; ! = not active in a repeat. This is a sample that favours compounds with a hit; in the whole collection about 3.8% have one here. Unless noted, the call rests on the fitted dose curve; in most records, active means well fitted curve in the direction sought with a large enough effect; inconclusive means small, poorly fitted or top-dose-only effect, or another doubt; inactive means no such curve, though single readings can be large; an effect the other way counts as inactive or inconclusive.

SMILES	FH mod	NTMT1 inhibitor	GPR32 ag	OvCa metastasis
Cc1ccc(C2C=C(c3ccccc3)Nc3nc(NS(=O)(=O)c4ccccc4)nn32)cc1 (stereo not drawn)	n	n	u	n
CCc1ccccc1Nc1nn2c(=O)c3ccc(C(=O)NC(C)C)cc3nc2s1	n	n	n	n
CCOC(=O)c1cccc(Nc2nc(C(=O)OCC)nc3ccccc23)c1	n	n	n	n
COc1ccc(CCN2C(=O)N(c3ccc(F)cc3)C(=O)C2CC(=O)Nc2ccc(OC)cc2)cc1 (stereo not drawn)	n	n	n	n
CCCOc1ccc(CN2C(=O)C(=O)c3cccc(C)c32)cc1	n	n	n	u
CC(=O)Nc1sc2c(c1-c1nc3ccccc3s1)CNC2	n	79µM!	x	n
COCCn1c(SCC(=O)Nc2ccc(Br)cc2)nc2c([nH]c3ccccc32)c1=O	n	n	n	n
COc1ccc(N2CCN(C(=O)c3ccc(CS(=O)(=O)c4ccc(Br)cc4)o3)CC2)cc1	n	n	n	n
CCN(CC)CCNC(=O)c1cc(-c2ccc(Br)s2)nc2ccccc12	n	u	n	10µM
COc1cccc(NS(=O)(=O)c2ccc3c(c2)n(C)c(=O)n3C)c1	n	n	86	n
COc1ccc(OC)c(NC(=O)c2nc(S(=O)(=O)Cc3ccc(F)cc3)ncc2Cl)c1	n	n	n	6.3µM
COc1ccc(C2Nc3ccccc3C(=O)N2Cc2ccccc2OC)cc1COc1ccc(NC(C)=O)cc1 (stereo not drawn)	x	n	x	x
Cc1ccc(NS(=O)(=O)c2cn(C)c(C)n2)c(Br)c1	n	n	n	n
C[C@]12CC[C@@H]3c4ccc(O)cc4CC[C@H]3[C@@H]1CC[C@@H]2OC(=O)CCC1CCCC1	u	n	n	x
O=C(O)c1cccc(CN2C(=O)/C(=C(\c3ccccc3)c3ccc(Cl)cc3)c3ccccc32)c1	u	28µM	x	x
COc1ccc(S(=O)(=O)N(CCc2ccccc2)CC(=O)Nc2cc(Cl)ccc2C)cc1	n	4µM	n	n
CCCCN(CCCNC(=O)c1cc(Nc2cccc(SC)c2)nc2ccccc12)Cc1ccccc1	u	n	n	u
CCOc1ccccc1C(=O)Nc1ccc2nc3c(c(Nc4ccc(OC)c(OC)c4)c2c1)CCCC3	n	n	n	u
Cc1nc2nc(C)c(CCC(=O)NCc3cccc(Cl)c3)c(C)n2n1	n	n	n	n
Cc1ccc(C)c(CN2C(=O)CSc3ccc(C(=O)NCCc4ccc(Cl)cc4)cc32)c1	n	n	n	n
CCOC(=O)N1CCc2c(sc(NCc3sccc3C)c2C(=O)Nc2ccc(OC)cc2OC)C1	n	n	117	n
Cc1cn(C)c(CC(=O)N2CCN(c3ccc(F)cc3)CC2)c1C(=O)O	n	n	n	n
CCOC(=O)c1c(C)sc(-c2c(-c3ccc4c(c3)OCCO4)[nH]c3c2c(=O)n(C)c(=O)n3C)c1O	n	n	n	n
Cc1ccc(C(CC(=O)NCC2(c3ccccc3)CCCC2)c2ccccc2)c(O)c1 (stereo not drawn)	x	x	63	n
CCCSc1ccc2nc(NC(=O)OC)[nH]c2c1	n	n	n	x
SMILES	FH mod	NTMT1 inhibitor	GPR32 ag	OvCa metastasis
Cc1ccc(C)c(NC(=O)CN(CCc2ccccc2)S(=O)(=O)c2ccccc2)c1	u	n	n	n
Cc1cc(C)cc(NS(=O)(=O)c2ccc3[nH]cc(C(=O)NCc4ccco4)c(=O)c3c2)c1	n	n	99	n
CCOc1ccccc1CNC(=O)C1CCN(c2nn3cc(-c4ccc(F)cc4)nc3s2)CC1	n	n	n	n
CCc1ccc(NC(=O)Cn2nc(SC)c(S(=O)(=O)c3ccc(OC)cc3)c2N)cc1	n	n	n	n
Cc1ccc(NS(=O)(=O)c2ccc(-n3cccn3)cc2)c(Br)c1	n	n	72	n
Cc1cc(C)cc(OCC(=O)NC(Cc2c[nH]c3ccccc23)C(=O)O)c1 (stereo not drawn)	n	n	n	n
COc1ccc(CCCc2nnc(SCC(=O)Nc3cccc(F)c3C)o2)cc1	n	u	66	n
COc1ccc(Cn2c(C(=O)O)c(CNCCc3ccco3)c3ccc(OC)cc32)cc1	n	n	n	n
CCc1ccc(CNC(=O)COc2cc(=O)n(CC)c3ccccc23)cc1	n	n	116.9	n
O=C1Nc2ccccc2Oc2cc(Oc3cccc(Cl)c3)ccc21	n	n	91	n
Cc1c(C(=O)OC[C@H]2CCCO2)[nH]c2c1C(=O)CC(c1ccco1)C2 (stereo partly drawn)	x	50µM	x	x
CCOC(=O)c1cccc(NC(=O)CCc2nc3cccnc3n2-c2ccccc2)c1	n	u	n	n
COc1cc(OC)cc(C(=O)Nc2ccc3nc4c(c(Nc5ccc(OC)c(OC)c5)c3c2)CCCC4)c1	n	n	85	u
Cc1ccc(-c2nc3nc(C)cc(Nc4ccccc4O)n3n2)cc1	n	n	72	n
CCN(CC)CCCCNc1nc2cc(Cl)c(Cl)cc2nc1-c1ccc(-c2cccs2)s1	n	20µM!	x	n
O=C(Cn1nc2c(cc1=O)CCCC2)NCc1ccccc1	n	89µM	n	n
NC(=O)C1CCN(c2nc(-c3ccc(-c4ccccc4)cc3)cs2)CC1	x	n	x	x
COc1cccc(NS(=O)(=O)c2ccc3[nH]cc(C(=O)NC4CCCCC4)c(=O)c3c2)c1	u	n	103	n
CC(=O)c1c(C)oc2ccc(N(C(=O)c3ccncc3)S(=O)(=O)c3ccc(F)cc3C)cc12	n	n	n	n
COc1ccc(-n2c(=O)c3ccc(C(=O)NCc4ccc(C)cc4)cc3n(CC(=O)Nc3ccc(C)cc3)c2=O)cc1	n	n	n	n
CCOC(=O)c1cccc(Nc2c3c(nc4ccccc24)CCC3)c1	n	n	77.8	n
CCCCNC(=O)CN1CCN(c2ncc(NC(=O)c3ccc(Cl)cc3)cc2C(=O)O)CC1	n	40µM	n	n
Cc1cc(OCC(=O)Nc2cnn(CCCC(=O)O)c2)ccc1Cl	n	u	82.2	n
COc1cc(/C=C/c2nc(C#N)c(N3CCCCCC3)o2)cc(OC)c1OC	28µM	u	n	n
Cc1ccccc1CSc1cn(CCNC(=O)c2cccs2)c2ccccc12	n	n	n	n
SMILES	FH mod	NTMT1 inhibitor	GPR32 ag	OvCa metastasis
O=S(=O)(Nc1nc2n(n1)C(c1ccc(F)cc1)C=C(c1ccccc1)N2)c1ccc(Cl)cc1 (stereo not drawn)	n	u	u	n
COc1ccc(OC)c(NC(=O)Cn2c(=O)oc3cc(S(=O)(=O)NCc4ccccc4)ccc32)c1	n	n	n	n
COC(=O)Nc1nc2ccc(C(=O)c3cccs3)cc2[nH]1	n	28µM!	n	n
CCOC(=O)c1ccc(NC(=O)CN2C(=O)C(C)(C)c3ccccc32)cc1	n	n	109	n
Cc1cccc(CNc2ccnc(-c3ccc(F)cc3F)n2)c1	x	n	x	x
CN1CCN(C2=Nc3ccccc3Oc3ccc(Cl)cc32)CC1	n	n	n	x

High-throughput results deposited in PubChem BioAssay by National Center for Advancing Translational Sciences (NCATS).
